From PubChem BioAssay
NALP3 yeast inh: NALP3 inflammasome inhibitors in reconstituted yeast, primary screen, luminescence, uHTS; inhibition, % at 10 µM; 0.39% of 330,000 active; Yeast reconstituted NLRP3/ASC/caspase-1, beta-gal luminescence, 24 h; AID 2825, 2010;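 active means inhibition of 50% or more; inactive means inhibition below 50%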;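 further: plate controls were induced DMSO wells for no effect and uninduced yeast grown without galactose for full effect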
tim23-1 inh: growth inhibitors of tim23-1 mutant yeast, primary screen, luminescence, uHTS; 1.3% of 330,000 active; inhibition, % at 20 µM; S. cerevisiae tim23-1 growth, BacTiter-Glo luminescence, 24 h;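 active means growth inhibition of the mutant yeast at or above 50%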;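 further: temperature-sensitive mutant grown at 25 °C; plate controls were DMSO-treated mutant yeast for no effect and medium wells lacking yeast for full effect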
SKKanGAS inh: S. pyogenes SKKanGAS growth inhibitors in kanamycin, primary screen, streptokinase expression inhibitor project, SKKanGAS strain, BacTiter-Glo luminescence | AID 1662, 2009 | 6 h | inhibition, % at 7.5 µM | 1.3% of 300,000 active;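 active means mean replicate score, as percent of positive control median, at least 50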;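 further: strain carries kanamycin resistance gene driven by streptokinase promoter and grows in 40 µg/ml kanamycin; loss of luminescence reflects streptokinase promoter inhibition or plain growth inhibition; 0% = median of DMSO wells and 100% = positive control at its reference dose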
TIM10 inh: growth inhibitors of isogenic TIM10 control yeast, primary screen, counter-screen for tim10-1 yeast inhibitor project, luminescence, uHTS | S. cerevisiae TIM10 strain growth, BacTiter-Glo luminescence, 24 h | inhibition, % at 10 µM | 1.4% of 330,000 active | AID 463195, 2010;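 active means inhibition of 40% or more at the single tested concentration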;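 further: wild-type TIM10 isogenic control strain grown at permissive 25 °C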
NALP1 yeast inh: NALP1 inflammasome inhibitors in reconstituted yeast, colorimetric, S. cerevisiae, triplicate retest. inhibition, % at 10 µM. 0.61% of 280,000 active. S. cerevisiae NALP1/ASC/caspase-1 growth, X-gal OD620, 72 h; in the data active means inhibition mostly above about 24%, no sharp cut-off; inactive means mostly below about 32%
tim10-1 inh: growth inhibitors of tim10-1 mutant yeast, primary screen, luminescence, uHTS. S. cerevisiae tim10-1 ts strain growth, BacTiter-Glo, 24 h. inhibition, % at 20 µM. 2.2% of 330,000 active. AID 463190, 2010;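 active means inhibition of at least 40%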;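 further: mutant grown at 25 °C; 0% = DMSO wells with yeast and 100% = wells holding no yeast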
tim10-1 conf: growth inhibitors of tim10-1 mutant yeast, confirmation, single concentration, luminescence, S. cerevisiae. shares compounds with tim10-1 inh. S. cerevisiae tim10-1 ts strain growth, BacTiter-Glo, 24 h. inhibition, % at 20 µM. 56% of 7,400 active. AID 463213, 2010;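 active means inhibition of yeast growth at or above a set limit in either of two repeat tests at 20 µM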;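 further: tim10-1 mutant grown at permissive 25 °C to find synthetic lethal compounds; 0% = DMSO yeast wells and 100% = medium wells without yeast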
* marks the source's active call; other numbers are inactive results; / = not tested or not shown. Sampled rows, rich in hits. Any-hit rate of the full collection: about 4.9%.

SMILES	NALP3 yeast inh	tim23-1 inh	SKKanGAS inh	TIM10 inh	NALP1 yeast inh	tim10-1 inh	tim10-1 conf
O=C(CN1C(=O)C(=O)N(C2CCCC2)C1=O)Nc1cc(Cl)ccc1[N+](=O)[O-]	10.4	3.6	/	0.0	/	6.0	/
COc1ccc(Oc2nc(C)nc3c2oc2ccccc23)cc1	41.6	19.3	6.3	21.0	18.7	16.7	/
COc1ccc(C)cc1N(C(=O)c1ccccc1)c1nc2ccccc2s1	14.9	32.0	-1.1	30.2	22.6	19.9	/
Cc1nn(-c2ccccc2)c(Cl)c1/C=N/NS(=O)(=O)c1ccc(Br)cc1	17.5	45.3	0.9	-2.0	34.7	42.5*	30.2
O=C(c1ccc2c(c1)OCCO2)N1CCN(c2ncc(C(F)(F)F)cc2Cl)CC1	16.7	41.7	11.7	10.4	/	48.1*	34.4*
CCOC(=O)c1ccc(N2Cc3ccccc3C2=NC(=O)c2ccncc2)cc1	/	/	/	/	9.1	/	/
Cc1cccc2c1NC(=O)C21OCC(CO)([N+](=O)[O-])CO1 (stereo not given)	8.7	0.9	0.0	-6.1	15.3	4.3	/
COc1cnc(-c2ccccn2)nc1Sc1ccccc1	22.8	48.4	90.5*	13.5	16.7	41.3*	42.7*
N/C(=N\OC(=O)CCCOc1ccccc1)c1cccc([N+](=O)[O-])c1	20.7	32.2	-2.0	26.2	-0.2	55.4*	46.1*
CCCCCCC(=O)OCC(=O)c1ccc2c(c1)NC(=O)CO2	-1.0	30.3	-21.5	2.8	-30.8	40.3*	28.5
CSc1nsc(/C=C/Nc2ccc(O)cc2C)c1C#N	5.5	27.3	31.8	17.6	-1.0	46.5*	20.8
O=C(NCCCSc1ccccc1)c1cc(Cl)ccc1O	40.2	48.2	15.6	25.2	2.4	47.2*	26.1
CSc1ccc(CCNS(=O)(=O)c2csc(C(N)=O)c2)cc1	-7.8	14.9	-4.9	6.8	-8.4	20.6	/
Fc1cccc(NC(=S)NCc2ccccc2Cl)c1	2.0	37.5	10.8	28.7	6.1	49.6*	43.5*
CCN(C(=O)COC(=O)c1oc2ccc(OC)cc2c1C)C1CCS(=O)(=O)C1 (stereo not given)	8.1	1.2	/	-10.3	/	-14.2	/
CC(C)CC(COCc1cccc(Cl)c1)N1CCN(C(=O)c2ccc(C(F)(F)F)cc2)CCC1=O (stereo not given)	-1.9	28.1	9.1	23.4	16.5	48.7*	25.1
Cc1ccc(CNC(=O)CCCC(=O)c2ccccc2)cc1	28.1	13.3	-10.2	3.2	13.5	-4.9	/
O=C(NC1CC2CCC(C1)N2Cc1ccccc1)c1ccccc1Br (stereo not given)	11.5	-10.7	2.3	-3.6	3.7	-10.4	/
Cc1nn(CC(=O)OCC(=O)c2ccccc2)c(C)c1[N+](=O)[O-]	-6.5	11.3	/	-3.7	/	4.4	/
O=C(COC(=O)c1ccc2ncsc2c1)NCc1ccccc1Cl	12.7	0.9	/	-26.2	/	-35.5	/
COC(=O)CN1C(=O)S/C(=C/c2ccc(N3CCCCC3)o2)C1=O	30.7	33.1	4.8	24.7	11.0	54.1*	50.7*
CCOC(=O)c1ccccc1NC(=O)C1CCCO1 (stereo not given)	22.7	0.7	4.4	-2.7	0.0	-0.2	/
O=C(Nc1ncc2c(n1)CC(c1cccc(Cl)c1)CC2=O)c1ccco1 (stereo not given)	13.0	31.2	-5.6	4.5	24.1	40.9*	32.4*
CCCN(CCC)CCNC(=O)c1cc2c(-c3ccccc3F)nn(C)c2s1	15.2	11.3	0.8	-9.8	10.8	20.3	/
CN(C1CCCCC1)S(=O)(=O)c1ccc(NC(=O)c2ccc(Br)o2)cc1	19.9	42.7	-6.0	29.6	29.2	51.8*	42.4*
SMILES	NALP3 yeast inh	tim23-1 inh	SKKanGAS inh	TIM10 inh	NALP1 yeast inh	tim10-1 inh	tim10-1 conf
CCNc1ccc(Br)cc(C(=O)/C=C/c2c(Cl)cccc2Cl)c1=O	15.9	33.0	-8.7	38.9	58.7	54.7*	48.6*
O=C(N/N=C/c1ccccc1C(=O)O)c1ccccc1Br	10.5	4.7	7.1	11.2	10.9	13.1	/
COc1ccc(C(=O)NC(=S)NCc2ccccc2)cc1	17.3	40.2	-5.8	21.0	-0.1	34.3	/
CCC1Nc2ncnc(N3CCCCC3)c2N(Cc2ccc(OC)cc2)C1=O (stereo not given)	9.3	35.9	/	7.4	/	16.7	/
COc1ccc2oc(C(=O)CCC(=O)O)c(N)c2c1	-4.7	7.2	0.8	-3.5	-11.4	-8.4	/
COc1cccc(-c2nn(C)c3sc(C(=O)NCc4ccccn4)cc23)c1	16.6	29.9	-2.4	13.3	4.7	45.2*	17.6
O=C(O)/C=C/c1cn(-c2ccccc2)nc1-c1ccc2c(c1)OCCO2	13.7	24.7	-5.5	-3.0	2.3	8.4	/
CC(C)c1ccccc1NC(=S)NCC1(N(C)C)CCCCC1	16.6	12.2	0.4	3.4	8.9	13.7	/
N/C(=N\OC(=O)c1ccc2ccccc2c1)c1ccc(Br)cc1	1.2	8.7	-17.7	13.1	19.5	27.9	/
Cc1onc(-c2ccccc2)c1C(=O)NC(=S)NNC(=O)c1ccncc1	19.0	-7.1	35.0	12.1	26.9	7.1	/
Cc1ccn2c(NC(C)(C)C)c(-c3cccs3)nc2c1	16.3	42.2	2.6	18.9	-1.6	44.3*	27.2
CC(C)(C)c1ccc(C(=O)c2cn[nH]c2-c2ccccc2O)cc1	35.2	49.7	-3.4	24.2	2.3	44.8*	35.0*
O=C(C1CCN(C2CC(=O)N(c3cccc(Cl)c3)C2=O)CC1)N1CCCC1 (stereo not given)	34.1	30.8	-1.8	19.8	-0.3	55.4*	47.2*
Cn1nc(C(=O)NNC(=O)c2cccc(Cl)c2)c2ccccc2c1=O	15.3	7.7	/	-3.7	/	-8.3	/
CC1CCN(C(c2ccc(N(C)C)cc2)c2nnnn2Cc2ccc(F)cc2)CC1 (stereo not given)	27.9	40.9	-4.0	26.8	-6.3	39.0	/
CC(C)C(=O)Nc1ccc2c(c1)nc1n2CCSC1	-4.1	8.5	-2.9	4.3	13.4	8.6	/
CCOC(=O)c1ccc(-c2c(-c3ccccc3OC)sc3cc4c(cc23)OCO4)cc1F	1.5	13.8	/	6.5	/	15.2	/
Cc1ccc(S(=O)(=O)n2nc(OC(=O)C3CCCCC3)cc2N)cc1	2.2	24.1	2.3	30.2	13.8	42.2*	28.0
Nn1c(SCC(=O)NCCc2ccc(F)cc2)nnc1C1CCCCC1	14.0	11.6	/	1.0	/	11.2	/
